High-throughput results as filed in PubChem.
In the library only some 1.1% were active in any assay of this set; here they are far more common.
NCOA1 inh: inhibitors of human steroid receptor coactivator 1 (SRC1); inhibition, % at 3.6 µM; HEK293 GAL4-SRC1 luciferase reporter, luminescence; Q15788; AID 588354; 360,000 tested, 0.12% active;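 active = inhibition above the campaign mean plus 3 SD, with each screening campaign given its own cutoff, cut at about 60% in these data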;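 note: 0% = DMSO treated cells and 100% = gossypol at 36 µM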
SRC2 inh: human SRC2 (NCOA2) inhibition; inhibition, % at 9 µM; Q15596; HEK293 GAL4-SRC2 luciferase reporter, luminescence; 370,000 tested, 0.17% active;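 active = inhibition above the mean inhibition of all tested compounds plus 3 SD, set per campaign, cut at about 52% in these data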;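 note: 0% = DMSO treated cells and 100% = cells given Gossypol at 36 µM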
LRH-1 inv ag: suppresses constitutive activity of human LRH-1. HEK293T StAR-luciferase reporter, LRH-1 transfected, 24 h. inhibition, % at 3.6 µM. 360,000 tested, 0.13% active;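 active = inhibition above the mean inhibition of all tested compounds plus 3 SD, cut at about 73% in these data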;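 note: 0% = DMSO wells and 100% = reporter-only cells lacking LRH-1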
SRC3 inh: human NCOA3 inhibition. HEK293 GAL4-SRC3 luciferase reporter, luminescence. inhibition, % at 3.6 µM. 360,000 tested, 0.17% active. AID 588352;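 active = inhibition above a per-campaign cutoff, the mean of all compounds plus 3 SD, cut at about 60% in these data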;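 note: 0% = DMSO-treated cells and 100% = gossypol-treated cells at 36 µM; higher means less SRC3-driven luciferase light from the GAL4 reporter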
GalR3 antagonist: human GalR3 antagonism. O60755. inhibition, % at 3 µM. 360,000 tested, 0.44% active. HEK293 GalR3-CNG cAMP membrane potential fluorescence; galR3 body fused to GalR1 C-terminus;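 active = inhibition above the screen-wide average plus 3 SD, cut at about 13% in these data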;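 note: forskolin and galanin both at EC90 stimulate the cells; cAMP rise reported by CNG channel membrane potential dye signal; 0% = forskolin plus galanin with DMSO and 100% = forskolin alone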
Target sequence (O60755 1-299 limits assumed): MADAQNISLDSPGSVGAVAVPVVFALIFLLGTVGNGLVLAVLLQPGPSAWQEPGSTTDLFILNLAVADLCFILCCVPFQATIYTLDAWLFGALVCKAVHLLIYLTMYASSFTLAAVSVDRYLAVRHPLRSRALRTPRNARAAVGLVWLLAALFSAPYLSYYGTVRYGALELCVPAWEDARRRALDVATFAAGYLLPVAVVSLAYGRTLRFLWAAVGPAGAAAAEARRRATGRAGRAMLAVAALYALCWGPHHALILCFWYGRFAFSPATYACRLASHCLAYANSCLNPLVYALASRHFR
COUP-TFII inh: NR2F2 (human) inhibition, primary screen; P24468; HEK293T NGFI-A luciferase reporter, luminescence; inhibition, % at 8.6 µM; 370,000 tested, 0.7% active; AID 686940;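 active = inhibition above a per-plate cutoff, mean inhibition of test wells between control levels plus 3 SD, cut at about 38% in these data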;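 note: cells cotransfected with COUP-TFII expression vector driving the NGFI-A reporter; 0% = median of COUP-TF2 test wells and 100% = reporter-only cells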
GalR3 antag conf: confirmation of human galanin receptor 3 antagonists; shares compounds with GalR3 antagonist; HEK293 GalR3 CNG cAMP biosensor, membrane potential fluorescence; galR3 fused to GalR1 carboxy tail; challenged with forskolin and galanin at EC90; inhibition, % at 3 µM; 1,600 tested, 59% active; AID 652245;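 active = inhibition above the primary screen's cutoff, the mean inhibition of all screened compounds plus 3 SD, cut at about 13% in these data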;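 note: 0% = forskolin plus galanin and 100% = forskolin alone with DMSO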
HEK-CNG parental: counter-screen for GalR3 antagonists: nonspecific agonists in parental HEK-CNG cells; shares compounds with GalR3 antagonist; HEK293-CNG parental cells, cAMP membrane potential fluorescence; normalised: DMSO wells 0%, forskolin wells 100%; activation, % at 3 µM; 1,600 tested, 10% active; in the data active = activation above about 1.3%
The depositor's hits bear a star; nt = no result given.

SMILES	NCOA1 inh	SRC2 inh	LRH-1 inv ag	SRC3 inh	GalR3 antagonist	COUP-TFII inh	GalR3 antag conf	HEK-CNG parental
CC(=O)Nc1ccc(S(=O)(=O)NCC(=O)OCC(=O)N2CCc3ccccc32)cc1	3	1	1	17	13*	2	0	0
CCOc1ccc(C2=Nn3c(nnc3-c3ccccc3OC)SC2)cc1	-6	2	35	1	22*	-73	45*	2.2*
O=C(NC(=O)C(F)(F)F)Nc1ccc(S(=O)(=O)Nc2nccs2)cc1	12	-3	6	-24	-11	6	nt	nt
COc1ccc(CC(=O)N2CCN(c3ccc(C4=NNC(=O)CC4C)cc3)CC2)cc1 (stereo not drawn)	-11	-16	15	-13	76*	0	87*	0
CCCCN(CC)C(=O)Cn1ncc2c1-c1cc(C)ccc1OC2	2	-11	-4	-11	nt	-23	nt	nt
Nc1c2c(nc3ccccc13)CCC2	1	5	-8	8	-3	6	nt	nt
Fc1cc2ncn(Cc3ccccc3)c2cc1F	-14	-9	6	13	nt	-21	2	0
O=C(CSc1nccc(=O)[nH]1)Nc1cccc(S(=O)(=O)N2CCOCC2)c1	-6	11	0	13	31*	-2	6	0
COc1ccc2[nH]c(C(=O)O)c(NS(=O)(=O)c3ccc(Cl)s3)c2c1	-2	-12	5	10	-5	-3	nt	nt
CCn1cc(CCCC(=O)NCc2ccccc2OC)c2ccccc21	2	2	-7	3	-8	2	nt	nt
COc1cc(/C=C/c2ccc3cccc([N+](=O)[O-])c3n2)ccc1OCC(=O)O	-7	-16	-32	10	67*	13	66*	0
CCC1CSC(Nc2ccc(C(=O)/C=C/c3ccc(Br)cc3)cc2)=N1 (stereo not drawn)	-16	-2	-26	6	-2	9	nt	nt
CCOC(=O)c1ccc(-c2c(-c3cc(OC)c(OC)c(OC)c3)noc2C)cc1F	-6	15	21	-11	nt	-24	5	3.8*
Cc1[nH]c(=O)[nH]c(=O)c1/C=N/NC(=O)[C@H](C)NC(=O)OC(C)(C)C	6	12	-1	-1	nt	4	1	0
CCn1cnc2c1c(=O)n(CC(=O)NCC(F)(F)F)c(=O)n2Cc1ccccc1	3	-8	8	-2	-7	3	nt	nt
Cc1cc2ccccn2c1C(=O)Nc1cccc(Cl)c1	-27	3	5	-20	13*	-31	11	0
CN(C(=O)CN1C(=O)NC2(CCc3ccccc32)C1=O)C1CCCCC1 (stereo not drawn)	-2	-14	9	-4	-5	-13	nt	nt
COC(=O)c1ccc(COc2ccccc2/C=N/NC(=O)c2cccnc2)cc1	-1	-53	-28	-6	13*	-18	5	1
CCOC(=O)c1c(S(=O)(=O)NCC(=O)NCc2ccc(C)cc2)c(C)n(C)c1C	2	2	-2	-18	-1	16	nt	nt
COc1ccc(CC(=O)N2CCN(C(=O)Cc3ccc(OC)cc3)CC2)cc1	-14	-12	0	-7	-3	0	nt	nt
CC(=O)Nc1ccc(S(=O)(=O)N2CCN(CC(O)COc3ccc4ccccc4c3)CC2)cc1 (stereo not drawn)	8	-7	8	-2	-5	15	nt	nt
COc1cccc(C2C3=C(CC(C)(C)CC3=O)Nc3cc4c(cc32)OCO4)c1 (stereo not drawn)	10	-33	14	20	0	-9	nt	nt
Brc1ccc(-c2ncc(-c3ccccc3)cn2)cc1	-82	-25	-56	-88	nt	-37	3	0
CCN(CC)c1ccc(/C=N/NC(=S)NCc2ccccc2)c(O)c1	17	-1	3	9	13*	8	25*	-2
O=C(NC1CCCCN(Cc2cccc(Cl)c2)C1=O)c1ccc(F)cc1 (stereo not drawn)	nt	-20	nt	nt	nt	-6	nt	nt
Cc1[nH]c2ccc(C(=O)NCCCN3CCN(C)CC3)cc2c1C	4	-2	23	-3	15*	13	-4	0
